# According to PubChem BioAssay AID795 (NMMLSC, 2007):
# Hit rate of the full screen: of about 24,000 compounds, about 130 (0.54%) were called active. The full list was thinned out, with actives kept by preference. A number with no mark means an inactive call.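 The calls were made as follows: active = side scatter shift above 30%; inactive = the rest.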
# Assay: inducers of granularity increase in LNCaP cells – cell-based, flow cytometry side scatter, primary screen (AID 795);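 also: androgen-responsive LNCaP prostate cancer cells in charcoal-stripped serum medium; percent of cells past a gate set so DMSO wells show 10% shift; higher shift means more granular cells and more differentiation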
# Conditions: LNCaP differentiation, 4 d, at 10 µM, active compounds read high
row,SMILES,side scatter shift [%]
1,N#CC1=C(N)C(C#N)(C#N)[C@H](c2ccsc2)[C@H]2COCC=C12,9
2,O=C(NC(=O)c1ccc(Cl)c(Cl)c1)OC1CCS(=O)(=O)C1 (configuration not stated),6
3,CCOC(=O)CSc1nnc(CNC(=O)Cc2ccccc2)n1-c1ccccc1OC,15
4,O=C(Nc1cccnc1)c1noc2c1CCCCC2,12
5,CC1Cc2nc(SCC(=O)Nc3ccccc3F)n(C)c(=O)c2S1 (configuration not stated),7
6,CN(Cc1ccccc1)C(=O)CCNC(=O)Cn1cnc2ccccc2c1=O,6
7,Cn1c(=O)cc(OCCCC(=O)N2CCN(c3ccccn3)CC2)c2ccccc21,2
8,CC(C)Nc1nc(N(c2ccccc2)c2ccccc2)nc(-n2ccnc2)n1,10
9,C/C(N)=C(\C#N)C(=O)NCCc1ccccn1,16
10,COc1ccc(OCc2ccc(-c3nc4ccccc4c(=O)n3N)o2)cc1,6
11,Cc1ccc(-c2noc(-c3ccccc3C(=O)NCC3CCCO3)n2)cc1 (configuration not stated),5
12,COc1ccccc1NC(=O)C1=C(C)Nc2ncnn2C1c1ccc(C)o1 (configuration not stated),16
13,Cc1cc(C(=O)NCCCc2ccccc2)no1,4
14,O=C1NC(c2ccncc2)Nc2sc3c(c21)CCCC3 (configuration not stated),3
15,Cc1cccc(N2C(=O)SC(N(CC(=O)O)c3cccc(C)c3)C2=O)c1 (configuration not stated),5
16,Cc1cc(C)c(C)c(S(=O)(=O)Nc2ccc(O)cc2)c1C,3
17,CC1(C)CN=C(N2CCN(c3ncnc4sc5c(c34)CCCC5)CC2)S1,4
18,COc1ccc(C2C3=C(OC(C)=O)c4ccccc4C3=Nc3c2c(=O)n(C)c(=O)n3C)cc1 (configuration not stated),13
19,CC(C)C[C@H](NC(=O)Nc1cccc(C(F)(F)F)c1)C(=O)O,12
20,Cc1cccc(CSc2nnc(Cn3c(=O)sc4ccccc43)n2C)c1,9
21,Cc1cc(C)nc(-n2nc(C)cc2NC(=O)c2ccc(Br)o2)n1,9

row,SMILES,side scatter shift [%]
1,CCOC(=O)Nc1ccccc1N1C(=O)c2ccccc2C1=O,8
2,CCCCOC(=O)NCN1C(=O)C2C3C=CC(C3)C2C1=O (configuration not stated),11
3,Cc1c2cn[nH]c(=O)c2c(C)n1Cc1ccc(F)cc1,2
4,COc1ccc(OC)c(CN2C(=O)CCC2(C)C(=O)NC2CCCCCC2)c1 (configuration not stated),11
5,O=C(CNS(=O)(=O)c1ccc(Br)s1)NCc1ccc2c(c1)OCO2,9
6,CC(=O)NC(C)c1nc2ccccc2n1Cc1ccccc1F (configuration not stated),7
7,COc1ccc(CCNC(=O)c2ccc3c(c2)NC(=O)C(N2CCOCC2)S3)cc1OC (configuration not stated),18
8,Cc1ccc(N2C(=O)c3oc4ccccc4c(=O)c3C2c2cccnc2)nc1 (configuration not stated),3
9,CC1CCCC(C)N1CCCNC(=O)c1cc2c(=O)n(C)c3ccccc3c2n1C (configuration not stated),9
10,NC(=O)CSC1=Nc2ccccc2C2=NC(CCC(=O)NCc3ccc(F)cc3)C(=O)N12 (configuration not stated),0
11,Cc1ccc(C(=O)N(CN2CCCC2=O)c2ccc(F)cc2)cc1,15
12,C/C(=N\O)C1(C)N(O)C(C)(C)C(c2ccc(Br)cc2)=[N+]1[O-] (configuration not stated),11
13,COCCCNC(=O)c1ccc(CNS(=O)(=O)c2ccc(NC(C)=O)cc2)cc1,15
14,COc1cccc(C(=O)Nc2c3c(nn2-c2cccc(C)c2C)CS(=O)(=O)C3)c1OC,8
15,O=C(NC1CCCCC1)C1CCCN(S(=O)(=O)c2cccs2)C1 (configuration not stated),4
16,CCOc1ccc(NC(=O)N(CCC(C)C)C(C)c2ccco2)cc1 (configuration not stated),7
17,CCCC1CC(C)(C(=O)Cn2[nH]c(=O)ccc2=O)OC1=O (configuration not stated),1
18,Cc1ccc(C(c2sc3nc(C)nn3c2O)N2CCN(c3ccccc3)CC2)cc1 (configuration not stated),10
19,C/C(=C(\C#N)C(=O)NCCCN1CCOCC1)N(C)C,13
20,C=CCn1c(=N)n(CC(O)COc2ccc(OC)cc2)c2ccccc21 (configuration not stated),8
21,COc1cccc2cc(C(C)N(CCCN3CCOCC3)C(=O)Nc3ccc(Cl)cc3)oc12 (configuration not stated),6

row,SMILES,side scatter shift [%]
1,O=C1CSC(c2cccc(F)c2)N1c1ccccc1F (configuration not stated),8
2,COc1ccc(OC)c(CNC(=O)CCc2nc(-c3cccs3)no2)c1,12
3,CCCN1Cc2cccc(C(=O)NCc3ccccc3)c2C1=O,9
4,Cc1nc2ccccc2c2oc(C(=O)NCC3CCCO3)cc12 (configuration not stated),11
5,O=C(NCCN1CCOCC1)c1ccc2c(c1)ncn2C1CCCC1,8
6,Cc1ccnc(N2C(=O)c3ccccc3C2Nc2ccc3c(c2)OCCO3)c1 (configuration not stated),7
7,O=c1c(-c2ccccc2)coc2c(CN3CCOCC3)c(O)ccc12,9
8,CC1=NCCN1S(=O)(=O)c1ccc(Br)c(C)c1,16
9,CCOC(=O)N1CCC(NC(=O)Cc2cn(C)c3ccccc23)CC1,8
10,CCOC(=O)N1CCC(NC(=O)c2cnn3ccccc23)CC1,2
11,CCOC(=O)N1CCC(C(N)=O)CC1,12
12,Cc1c(NC(=O)C(C)OC(=O)c2cc3c4ccccc4n(C)c3s2)c(=O)n(-c2ccccc2)n1C (configuration not stated),7
13,COc1ccc(Cc2nnc(NC(=O)Cc3cccs3)s2)cc1,23
14,O=C(Nn1cnc2ccccc2c1=O)c1ccc(F)cc1Cl,9
15,Cc1ccccc1N1CC(c2nc3ccccc3[nH]2)CC1=O (configuration not stated),6
16,CC(C)n1c(NCc2c[nH]c3ccccc23)nc2ccccc21,14
17,CCC(C)Sc1nnc(-c2c[nH]c3ccccc23)n1CCOC (configuration not stated),6
18,Cc1ccc(-c2nnc(SC(C)C#N)n2N)cc1 (configuration not stated),11
19,Cc1ccc2nc3n(c(=O)c2c1)CCC3,8
20,CCn1c(SCC(=O)Nc2ccc3c(c2)OCCO3)nc2c(c1=O)SC(C)C2 (configuration not stated),8
